Source: ChEMBL document CHEMBL3988442, “University of Dundee, Small-Polar-MMV Screening Library” (2021)
About 13,000 (27%) of roughly 48,000 compounds showed an effect of 50% or more. This is one part of the list.

Each molecule was assayed on Wolbachia pipientis (assay: Anti-Wolbachia Cell-Based Screen). Conditions: 5 µM.
Assay type: functional
Set-up: scale not given: in the data most compounds retested in dose-response had high values

| Structure (SMILES) | Percent Effect |
| --- | --- |
| Cc1cnn(C2CN(Cc3nc(C(C)(C)C)no3)C2)c1 | -1.752% |
| CC(=O)Nc1ncc(S(=O)(=O)Nc2ccc(F)cc2)s1 | 1.75% |
| Cc1cc(C[C@@H]2CCC[C@H]2NCc2c[nH]nc2-c2ccccc2)on1.O=C(O)CC(O)(CC(=O)O)C(=O)O | 114% |
| Cc1c(F)cc(C(=O)O)cc1S(=O)(=O)Nc1ccc2c(c1)OCCO2 | -12.89% |
| CC(C)c1cc(C(=O)N2CCC3(CCc4ccccc4C(=O)N3)C2)on1 (stereo unspecified) | 142.6% |
| O=C(CCc1ccco1)N1CCC(Nc2cccnn2)CC1 | 108.6% |
| O=C(O)C(F)(F)F.O=C(O)C(F)(F)F.O=S1(=O)CCN(Cc2cccnc2)[C@H]2CCN(c3ncccn3)CC[C@H]21 | 0.02856% |
| Cc1[nH]nc(CCC(=O)N2CCc3c(nc[nH]c3=O)C2)c1C | 104.7% |
| O=C(Nc1ccnc(OC2CCOC2)c1)c1ccccc1Cl (stereo unspecified) | 70.82% |
| CN1CC2(CCN(Cc3ccoc3)CC2)COc2ccccc2S1(=O)=O.O=C(O)C(F)(F)F | 1.89% |
| COc1cc(S(=O)(=O)N2CCc3ccc(F)cc32)cc(C(=O)O)c1OC | -3.468% |
| CC(NC(=O)NCCCNS(C)(=O)=O)c1ccncc1 (stereo unspecified) | 0.1158% |
| CC(C)N1CCCC(C(=O)N2CCN(c3cnn(C)c(=O)c3)CC2)C1 (stereo unspecified) | -17.55% |
| CN(C)c1ncc(NS(=O)(=O)c2ccc(OC(F)(F)F)cc2)cn1 | 123.3% |
| CC1CCN(C(=O)CSCc2noc(C(C)C)n2)CC1 | -0.6667% |
| O=C(CN1CCCc2sccc2C1=O)NC1CCc2nccn2C1 (stereo unspecified) | 7.867% |
| Cc1cc2c(cc1C)OC(C(=O)NCCNC(=O)C1CCCC1)C2 (stereo unspecified) | -3.964% |
| CC(NC(=O)COCC(F)(F)F)c1nnc2n1CCCCC2 (stereo unspecified) | 88.58% |
| CN(Cc1ccsc1)Cc1nc(-c2cnccn2)no1 | -7.726% |
| CC(C)c1nc(S(=O)(=O)N2CCSc3ccccc32)c[nH]1 | -4.998% |
| CCO[C@@H]1CC[C@H]2[C@H]1OCCN2C(=O)C1CCOCC1 | 0.9043% |
| CCOCCN1CCN(Cc2nnc(C3CC3)o2)CC1C (stereo unspecified) | -16.34% |

| Structure (SMILES) | Percent Effect |
| --- | --- |
| COc1ccc(C(=O)N(C)Cc2cc(C)on2)c(OC)c1 | -3.822% |
| Cc1cn[nH]c1C1CCCCN1C(=O)CCc1c(C)n[nH]c1C (stereo unspecified) | 119.5% |
| CCCNC(=O)c1ccc(S(=O)(=O)NC2(COC)CCCC2)cc1 | -2.263% |
| Cc1ccnc(NCCNC(=O)CCNC(=O)c2ccccc2F)c1 | 6.973% |
| CCn1c(CN2CCCC(O)(c3ccc(F)cc3)CC2)cnc1SC.O=C(O)CC(O)(CC(=O)O)C(=O)O (stereo unspecified) | 110.7% |
| Cc1nn(CCO)c(C)c1CNCc1cccnc1N(C)C | 113.9% |
| CNC(=O)NC(=O)CN1CCCN(CC(F)(F)F)CC1 | 5.4% |
| O=C(O)C(F)(F)F.O=C1N(c2ccsc2)CCC12CCCN(CC1CC1)C2 (stereo unspecified) | 0.74% |
| O=C(CCn1nnc2ccccc2c1=O)N(CC1CCOC1)C1CC1 (stereo unspecified) | -7.506% |
| COc1c(C(=O)NCC(C)Sc2ccccc2)c(C)nn1C (stereo unspecified) | -11.73% |
| Cc1cccc(CN2CCCC(O)(CNCc3ncccc3C)C2=O)c1 (stereo unspecified) | 4.315% |
| CN(Cc1cccnc1)CC1CC12CCN(c1nncs1)CC2.O=C(O)C(F)(F)F.O=C(O)C(F)(F)F.O=C(O)C(F)(F)F (stereo unspecified) | 10.12% |
| COCCNC(=O)C1CN(Cc2cccnc2)Cc2ccnn2C1.O=C(O)C(F)(F)F.O=C(O)C(F)(F)F.O=C(O)C(F)(F)F (stereo unspecified) | 1.319% |
| CCC(O)CN(c1ccccc1)S(=O)(=O)c1cnc(C)s1 (stereo unspecified) | -3.963% |
| O=C(CCc1cc(O)no1)N1CCCC(COc2ccc(F)cc2)C1 (stereo unspecified) | -11.68% |
| CN(C)C[C@H]1OC[C@@H]2CCN(C(=O)Cc3cccs3)C[C@@H]21.O=C(O)C(F)(F)F | -1.59% |
| Cn1cc(CN2C[C@@H]3COC[C@]3(CNC(=O)c3ccsc3)C2)cn1.O=C(O)C(F)(F)F | -12.06% |
| COCC(=O)N1CCC2(CC1)CC(COC)N(c1ncccn1)C2.O=C(O)C(F)(F)F (stereo unspecified) | -2.409% |
| Cc1ncc(C(=O)N2C[C@H]3CC[C@@H]2CN(S(=O)(=O)N(C)C)C3)c(C)n1 | 4.102% |
| CN(C)CCN(C)C(=O)Cn1cccc2cc(-c3ccc(F)cc3)nc1-2 | 149.6% |
| CCC[C@H]1CN(S(=O)(=O)c2ccc(Cl)cc2)C[C@@H]1NC(C)=O | 12.77% |
| CO[C@H]1C[C@@H](O)C12CCN(C(=O)CCCOc1ccccc1)CC2 | 97.53% |

| Structure (SMILES) | Percent Effect |
| --- | --- |
| O=C(NCCc1cccs1)[C@]12COC[C@H]1CN(Cc1ccncc1)C2.O=C(O)C(F)(F)F.O=C(O)C(F)(F)F | -23.54% |
| CNC(=O)CN1CCN(C(=O)Nc2ccc(Cl)cc2F)CC1 | 0.4531% |
| COCCN1C(=O)CCC12CCCN(Cc1ccccc1F)C2.O=C(O)C(F)(F)F.O=C(O)C(F)(F)F (stereo unspecified) | -19.88% |
| CCOCCN1CCc2cncnc2C1 | 24.85% |
| Cc1ccsc1C(=O)N1CCCC(c2[nH]ncc2S(C)(=O)=O)C1 (stereo unspecified) | 116.3% |
| CC(C1CCN(Cc2c(Cl)ccc(O)c2Cl)CC1)N1CCN(C)CC1 (stereo unspecified) | 2.442% |
| O=C(O)c1cccc(N2C[C@H](NC(=O)C3CCOCC3)[C@@H](C3CC3)C2)n1 | -12.83% |
| COCCc1noc(CN2CCCCC2Cn2cc(C)cn2)n1 (stereo unspecified) | 4.505% |
| COCC1CN(Cc2ccccn2)Cc2cn(C)nc21.O=C(O)C(F)(F)F.O=C(O)C(F)(F)F.O=C(O)C(F)(F)F (stereo unspecified) | -7.522% |
| COc1ccc(Br)cc1SCCCS(C)(=O)=O | 100.1% |
| CCc1cnc(N2C[C@@H]3[C@@H](C(=O)NC(C)C)CCS(=O)(=O)[C@@H]3C2)nc1 | -2.445% |
| COc1ccc2c(c1)CC(NCc1cccc(OCC(N)=O)c1)CC2 (stereo unspecified) | 2.98% |
| CNC(=O)[C@@H]1C[C@@H](NC(=O)Cc2nonc2C)CN1Cc1sccc1C | 27.67% |
| CCc1noc(C(C)N2CCN(CCc3ccncc3)CC2)n1 (stereo unspecified) | 0.707% |
| Cc1ccc2nc(CN3CCN(C4CCCC4)C(=O)C3)cc(O)c2c1 | 1.578% |
| COCc1ncn2c1CN(S(=O)(=O)c1cccs1)CCC2 | -6.89% |
| Cc1nc(CN2CCOC(c3nc(C(C)C)n[nH]3)C2)oc1C (stereo unspecified) | -6.661% |
| CN(C)CCSc1ccc(NC(=O)c2nccn3ccnc23)cc1 | 11.77% |
| O=C1CCc2cc(S(=O)(=O)NC(=O)c3ccc4c(c3)COC4)ccc2N1 | -36.98% |
| CCOCCN1CCN(CC(O)c2cc(Cl)ccc2Cl)CC1 (stereo unspecified) | 18.57% |
| CCN(C)C[C@@H]1CN(Cc2cnc3c(S(C)(=O)=O)cnn3c2)C[C@@H]1CO | -15.72% |
| Cc1ccc2nc(CN3CCCC3c3cccnc3)cc(O)c2c1 (stereo unspecified) | 7.141% |
